# The whole screen tested about 53,000 compounds, of which about 900 (1.7%) showed an effect of 50% or more. The sample as a whole holds a higher share of strong results than the screen did.
# Tested on: Mycobacterium tuberculosis
# Test: Cornell - Phenotypic assay to identify agents that inhibit growth of Mycobacterium tuberculosis
# Type: functional
# Set-up: scale not given: direction of the effect not stated beside the values
# Conditions: 10 mM as filed; unlikely as a test dose
row,SMILES,Percent Effect
1,O=C(NCc1cccnc1)C1=NN(c2ccccc2)C(=O)CN1,-12.05%
2,Cc1cc(NC2CCCN(Cc3ccc(F)cc3)C2)n2nc(C)cc2n1 (configuration not stated),55.74%
3,Cc1nn(C)c(C)c1CNC1CCOc2ccccc21 (configuration not stated),106.6%
4,Clc1cc(N2CCN(C3CCOCC3)CC2)nc2[nH]ccc12,-30.2%
5,Cl.NC(CC1CCCC1)c1ccccc1 (configuration not stated),23.09%
6,CC(C)c1nc(CSc2nnc(C3CC3)n2CC(N)=O)no1,15.19%
7,COc1cccc(OCC(=O)N2CCOc3ccncc32)c1,-4.09%
8,Cc1ccc2cc(C(=O)N3CCCN(C)CC3)ccc2n1,-5.453%
9,O=C1NC2(CCN(CCc3ccccc3)CC2)CC1c1ccccc1 (configuration not stated),19.15%
10,Cc1noc(C)c1CCC(=O)N[C@@H]1CC[C@@H](Oc2cccnc2)[C@@H]1O,15.37%
11,Cc1n[nH]/c(=N\C(=O)c2c3c(nc4onc(C)c24)CCC3)s1,20.11%
12,Cc1ccccc1OC1CCN(CC(=O)Nc2cn(C)nc2C)CC1,69.1%
13,Cc1nc2ccccn2c1CC(=O)N[C@@H]1CC[C@@H](N2CCCC2)[C@@H]1O,13.48%
14,NC(=O)C1CCN(C(=O)CCSCc2ccc(Cl)c(Cl)c2)CC1,42.57%
15,CN(C)c1cc2c(nn1)CCN(C(=O)C1Cc3ccccc3S1)C2 (configuration not stated),54.31%
16,O=C(Cn1ccc2ccccc21)N1CCC(Oc2cnccn2)CC1,24.96%
17,CC(=O)N1CCC(c2ncc(C(=O)Nc3ccccc3)c(C)n2)CC1,16.5%
18,COc1ccccc1OC1CCN(c2nccc(N)n2)CC1,-15.16%
19,Cc1cccc(CS(=O)(=O)NCc2nn(C)c3c2CCCC3)c1,18.68%
20,CN[C@@H]1CCC[C@@H](Oc2ccccc2Oc2ccc(C)cc2)[C@@H]1O,74.11%
21,COc1cc(F)c(S(=O)(=O)Nc2cnc(O)cc2C)cc1OC,3.766%
22,N#CCc1ccc(NC(=O)CNc2ccc(Br)cc2F)cc1,10.15%
23,CC(C)C(=O)Nc1cccc(OCC(=O)NCc2ccccc2F)c1,6.908%
24,CC(CNC(=O)Nc1ccc(N(C)C)nc1)Cn1cccn1 (configuration not stated),53.74%
25,OCCn1nnnc1Cc1ccc(Br)cc1,32.76%
26,CC1Cc2ccccc2N1Cc1occc1C(=O)O (configuration not stated),-3.286%

row,SMILES,Percent Effect
1,O=C(c1cc(C2CC2)on1)N1CCC(Oc2ncccc2Cl)CC1,82.03%
2,N#Cc1nc(COc2ccc3c(c2)OCO3)oc1NC1CCCCC1,58.43%
3,Cc1nc(CN2CCC3(C2)CN(C(=O)c2ccc[nH]2)C3)cs1,9.497%
4,Cl.Fc1cccc(F)c1Cn1c(C2CCCNC2)cc2cccnc21 (configuration not stated),30.15%
5,CO[C@@H]1CCN(C(=O)c2cc(C)on2)C[C@@H]1Cc1ccccc1,-19.48%
6,COC(=O)CNC(=O)CCCn1cnc2ccccc2c1=O,3.303%
7,O=C(CCC(=O)N1CCC(OCc2cccnc2)CC1)c1ccccc1,-10.19%
8,CN(C)CCOC1CC2(CCN(c3cnccn3)CC2)c2ccccc21.O=C(O)C(F)(F)F (configuration not stated),-38.38%
9,COCCn1ccc2c(NC(=O)c3n[nH]c4c3CCCC4)cccc21,70.2%
10,CCc1cc(NCc2ccccc2CN2CCCC2)n2ncnc2n1,-6.247%
11,CC(=O)N1CCN(c2nc3c(cnn3C(C)(C)C)c(=O)[nH]2)CC1,26.42%
12,CC(c1cccnc1)N(C)C(=O)NCCOc1ccc(C#N)cc1 (configuration not stated),12.58%
13,Cc1nc(C2CCN(C(=O)c3ccn(C)n3)CC2)c2sccn12,-12.4%
14,CCCN1CCC(c2nc3ccc(-c4ccncc4)cn3n2)CC1.O=C(O)C(F)(F)F.O=C(O)C(F)(F)F,-17.17%
15,c1ccc(CCCN2CCCN(c3ncnc4[nH]ccc34)CC2)cc1,3.591%
16,CC(O)CN1CC(C)(C)CN(C(=O)CCc2ccccc2)CC1=O (configuration not stated),4.925%
17,CS(=O)(=O)N1CCCC12CCCN(S(=O)(=O)c1cc(F)cc(F)c1)C2 (configuration not stated),2.906%
18,CCOc1cccc2c1OCC(C(=O)NS(=O)(=O)c1cccs1)=C2,19.94%
19,COCCN(C)C[C@@H]1CN(C(=O)c2ccc(OC)c(F)c2)C[C@@H]1CO,3.272%
20,CN(C)C(=O)C1(C)CN(Cc2cn(C)c3ccccc23)CCO1 (configuration not stated),34.96%
21,Cc1[nH]ncc1CCCNC(=O)Nc1ccccc1,-14.63%
22,Cc1csc(CNc2cnn(C(C)C)c2)n1,-3.592%
23,CC(C)c1cc(C(=O)N2CCN(Cc3ccsc3)CC2)n[nH]1,50.59%
24,Fc1cccc(NCc2ncc[nH]2)c1,35.73%
25,Cc1n[nH]c(C)c1NC(=O)C1CCCN(C(=O)NCC(C)C)C1 (configuration not stated),-0.6091%
26,CCC(C)(CCO)NC(=O)c1ccon1 (configuration not stated),-22.18%
